Shown are actives, neighbours in structure and some others; about 0.9% of the full set was active somewhere.
SRC3 TRFRET art: TR-FRET artefact, counter-screen to PPARgamma/SRC-3 agonist assay; PPARgamma/SRC-3 format; hits give high values; TR-FRET ratio at 8 µM; hit rate 0.39% among 99,000
PPARg SRC1 recr: PPARgamma-driven SRC-1 recruitment agonism; PPARgamma-SRC-1 coactivator recruitment biochemical assay; hit rate 0.41% among 200,000; P37231; AID 631; activation, % at 8 µM; in the data active means activation above about 19%;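 further: 0% = DMSO and 100% = reference agonist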
Target sequence (P37231 whole entry, looked up): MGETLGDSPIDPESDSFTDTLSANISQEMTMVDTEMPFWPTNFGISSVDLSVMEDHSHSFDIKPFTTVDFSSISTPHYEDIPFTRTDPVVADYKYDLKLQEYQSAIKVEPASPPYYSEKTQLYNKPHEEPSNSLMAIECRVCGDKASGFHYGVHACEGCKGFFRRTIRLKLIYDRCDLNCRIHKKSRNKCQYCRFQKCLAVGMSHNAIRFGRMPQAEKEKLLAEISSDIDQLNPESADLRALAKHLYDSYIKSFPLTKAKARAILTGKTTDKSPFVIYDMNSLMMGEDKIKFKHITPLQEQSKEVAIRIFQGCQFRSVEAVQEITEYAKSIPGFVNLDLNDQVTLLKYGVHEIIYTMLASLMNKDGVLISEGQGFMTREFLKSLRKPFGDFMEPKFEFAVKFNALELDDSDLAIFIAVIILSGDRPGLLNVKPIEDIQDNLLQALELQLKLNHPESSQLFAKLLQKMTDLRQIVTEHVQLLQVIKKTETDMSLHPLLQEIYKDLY
PPARg SRC2 recr: promotes SRC-2 coactivator recruitment by human PPARgamma; AID 1032; P37231; hit rate 0.34% among 200,000; PPARgamma LBD-SRC-2 recruitment, biochemical; activation, % at 8 µM; in the data active means activation above about 22%;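 further: 0% = vehicle and 100% = reference agonist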
TR-FRET SRC-2 ct: counter-screen for PPARgamma SRC-2 recruitment agonists: TR-FRET artefact | hit rate 0.4% among 200,000 | TR-FRET ratio at 8 µM | hits give high values
PPARg SRC-3 ag: PPARgamma-driven SRC-3 recruitment agonism; biochemical PPARgamma/SRC-3 coactivator recruitment assay; P37231; hit rate 0.26% among 200,000; activation, % at 8 µM; in the data active means activation above about 23%;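 further: 0% = DMSO and 100% = reference agonist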
SRC1 TRFRET art: flags TR-FRET format artefacts in PPARgamma SRC-1 recruitment agonist screen. TR-FRET detection artefact counter-screen, emission ratio; hits give high values. TR-FRET ratio at 8 µM. hit rate 0.34% among 99,000; in the data active means TR-FRET ratio above about 2300
PPARg SRC2 conf: confirmation of agonists of SRC-2 recruitment by human PPARgamma | shares compounds with PPARg SRC-3 ag | biochemical SRC-2 recruitment by PPARgamma | activation, % at 8 µM | hit rate 52% among 790 | AID 1297; in the data active means activation above about 22%;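 further: 0% = vehicle alone and 100% = reference agonist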
PPARg SRC1 ag: human PPARgamma SRC-1 recruitment agonism, confirmation | hit rate 43% among 790 | shares compounds with PPARg SRC-3 ag | PPARgamma–SRC-1 coactivator recruitment biochemical assay | activation, % at 8 µM | AID 1300; in the data active means activation above about 20%;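 further: 0% = vehicle wells and 100% = reference agonist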
PPARg SRC3 conf: human PPARgamma SRC-3 recruitment agonism, confirmation; shares compounds with PPARg SRC-3 ag; biochemical PPARgamma-SRC-3 coactivator recruitment, agonist mode; activation, % at 8 µM; hit rate 29% among 790; AID 1301; in the data active means activation above about 24%;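 further: 0% = vehicle wells and 100% = reference agonist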
Active calls of the source: *; . = no result given. Unless noted, no stated cut-off is given here; in the data, active means TR-FRET ratio above about 2000; inactive means the rest.

SMILES	SRC3 TRFRET art	PPARg SRC1 recr	PPARg SRC2 recr	TR-FRET SRC-2 ct	PPARg SRC-3 ag	SRC1 TRFRET art	PPARg SRC2 conf	PPARg SRC1 ag	PPARg SRC3 conf
Cc1ccccc1-n1c(O)c(C=Nc2ccc(N(C)C)cc2)c(=O)[nH]c1=O	.	15	23*	2050*	26*	.	7	10	5
CCCCCCn1c(O)c(C=Nc2c(C)n(C)n(-c3ccccc3)c2=O)c(=O)[nH]c1=O	.	5	25*	1830	-6	.	.	.	.
CN(C)c1ccc(/C=C/c2cc[n+](C)c3ccccc23)cc1	2979*	83*	61*	2947*	61*	3265*	65*	49*	43*
Cc1ccc(S(=O)(=O)NC(CC(=O)N2CCC3(CC2)OCCO3)c2ccco2)cc1 (stereo unspecified)	.	-6	-10	1524	-5	.	.	.	.
Cn1c(=O)n(CC(=O)N2CCC3(CC2)OCCO3)c(=O)c2ccccc21	1562	-3	4	1560	-2	1688	.	.	.
CNP(=O)(Oc1ccccc1)OC12CC3CC(CC(C3)C1)C2 (stereo unspecified)	1616	0	2	1571	0	1949	.	.	.
Cn1c(=O)cc(SCC(=O)N2CCC3(CC2)OCCO3)c2ccc(Cl)cc21	.	50*	73*	2539*	79*	.	28*	19	20
c1ccc2c(c1)[nH]c1cnccc12	1611	8	5	1759	6	1918	.	.	.
O=C(CSc1ccccc1)N1CCC2(CC1)OCCO2	.	0	1	1402	12	.	.	.	.
Cc1cccc(CNCCc2ccccc2)n1	1586	10	3	1472	1	1773	.	.	.
Cn1c(=O)cc(SCC(=O)N2CCC3(CC2)OCCO3)c2ccccc21	.	44*	39*	2418*	60*	.	33*	20*	23
Cc1cccc(C)c1OP(N)(=O)OCC(F)(F)F (stereo unspecified)	1765	-14	-8	1284	-7	1714	.	.	.

Bioassay records (PubChem BioAssay)
